Read-out in assay [1]: Phosphatase and tensin (PTEN), PTEN (gene 5728)
Nature of the assay: LTEA_HepaRG_PTEN: Life Technologies and Expression Analysis (LTEA) Assay for Phosphatase and tensin (PTEN) using HepaRG (AID 2283523). The following applies: mRNA level, 48 h; actives raise or lower the signal. A digest of the protocol: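 Read-out: TaqMan qRT-PCR of PTEN transcript, normalized to three housekeeping genes, fitted in both directions against 0.5% DMSO. Differentiated human HepaRG cultures received chemicals for 48 h, eight-point half-log series topping at 100 uM.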

Read-out in assay [2]: solute carrier (SLC22A1), SLC22A1 (gene 6580)
Description: LTEA_HepaRG_SLC22A1: Life Technologies and Expression Analysis (LTEA) Assay for solute carrier (SLC22A1) using HepaRG (AID 2283524).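 On AC50: differentiated human HepaRG liver cells in serum-free induction medium.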 As to conditions: mRNA level, 48 h; actives raise or lower the signal. A digest of the protocol: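 Transcript level of SLC22A1 quantified by qRT-PCR (normalized to three housekeeping genes) after 48 h chemical exposure of HepaRG cells, eight concentrations up to 100 µM, half-log steps, 0.5% DMSO vehicle. Gain or loss relative to DMSO fitted bidirectionally.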

Read-out in assay [3]: Pyruvate Dehydrogenase Kinase 4 (PDK4), PDK4 (gene 5166)
Nature of the assay: LTEA_HepaRG_PDK4: Life Technologies and Expression Analysis (LTEA) Assay for Pyruvate Dehydrogenase Kinase 4 (PDK4) using HepaRG (AID 2283525). As to conditions: mRNA level, 48 h; actives raise or lower the signal. In short, it runs like this: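 Readout is qRT-PCR of PDK4 transcript, normalized to three housekeeping genes, with bidirectional fitting against 0.5% DMSO vehicle. Differentiated HepaRG cells were treated 48 h in serum-free induction medium, duplicate wells, eight-point half-log series topping at 100 uM.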

Read-out in assay [4]: Nuclear factor erythroid 2-related factor 2 (Homo sapiens) (UniProt Q16236)
Nature of the assay: LTEA_HepaRG_NFE2L2: Life Technologies and Expression Analysis (LTEA) Assay for Nuclear factor erythroid 2-related factor 2 (NFE2L2) Transcription Factor using HepaRG (AID 2283527). The following applies: mRNA level, 48 h; actives raise or lower the signal. In short, it runs like this: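 NFE2L2 transcript level was read by qRT-PCR (housekeeping ACTB/GAPDH/POLR2A normalisation) after 48 h chemical treatment of HepaRG in serum-free induction medium. Duplicate 8-point half-log curves, top 100 uM, 0.5% DMSO vehicle; up- or down-regulation fitted against vehicle.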

Read-out in assay [5]: succinate dehydrogenase complex iron sulfur subunit B (SDHB), SDHB (gene 6390)
Description: LTEA_HepaRG_SDHB: Life Technologies and Expression Analysis (LTEA) Assay for succinate dehydrogenase complex iron sulfur subunit B (SDHB) using HepaRG (AID 2283528). The following applies: mRNA level, 48 h; actives raise or lower the signal. A digest of the protocol: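 Readout is SDHB transcript level by qRT-PCR, normalised to three housekeeping genes and fitted bidirectionally against 0.5% DMSO vehicle. Human HepaRG cells were treated for 48 h at up to 100 uM.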

Read-out in assay [6]: Signal transducer and activator of transcription 3 (Homo sapiens) (UniProt P40763)
Description: LTEA_HepaRG_STAT3: Life Technologies and Expression Analysis (LTEA) Assay for Signal transducer and activator of transcription (STAT3) using HepaRG (AID 2283529). As to conditions: mRNA level, 48 h; actives raise or lower the signal. A digest of the protocol: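 STAT3 transcript quantified by qRT-PCR against three housekeeping genes (ACTB, GAPDH, POLR2A), fitted both directions relative to DMSO. HepaRG cultures exposed 48 h to eight half-log concentrations, top 100 uM, 0.5% DMSO, serum-free induction medium.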

Read-out in assay [7]: solute carrier (SLCO1B1), SLCO1B1 (gene 10599)
Nature of the assay: LTEA_HepaRG_SLCO1B1: Life Technologies and Expression Analysis (LTEA) Assay for solute carrier (SLCO1B1) using HepaRG (AID 2283530). The following applies: mRNA level, 48 h; actives raise or lower the signal. A digest of the protocol: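 Human HepaRG cultures treated for 48 h with an eight-concentration half-log series topping at 100 uM; SLCO1B1 measured by qRT-PCR and fitted bidirectionally relative to DMSO.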

Read-out in assay [8]: sulfotransferase 2A1 (SULT2A1), SULT2A1 (gene 6822)
Nature of the assay: LTEA_HepaRG_SULT2A1: Life Technologies and Expression Analysis (LTEA) Assay for sulfotransferase 2A1 (SULT2A1) using HepaRG (AID 2283531). The following applies: mRNA level, 48 h; actives raise or lower the signal. A digest of the protocol:
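Gene-expression endpoint in a human liver cell line: SULT2A1 mRNA change after 48 h chemical treatment, curves fitted in both directions relative to 0.5% DMSO vehicle. Concentrations spanned eight half-log steps from 100 uM.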

Read-out in assay [9]: Transforming Growth Factor (TGFA), TGFA (gene 7039)
Nature of the assay: LTEA_HepaRG_TGFA: Life Technologies and Expression Analysis (LTEA) Assay for Transforming Growth Factor (TGFA) using HepaRG (AID 2283532). The following applies: mRNA level, 48 h; actives raise or lower the signal. In short, it runs like this:
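TGFA transcript quantified by qRT-PCR (Fluidigm arrays) against three housekeeping genes, after 48 hours chemical treatment of HepaRG cells. Top concentration 100 uM with half-log dilutions, 8 points, duplicates, 0.5% DMSO.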

Read-out in assay [10]: Transforming Growth Factor (TGFB1), TGFB1 (gene 7040)
Nature of the assay: LTEA_HepaRG_TGFB1: Life Technologies and Expression Analysis (LTEA) Assay for Transforming Growth Factor (TGFB1) Transporter using HepaRG (AID 2283533). As to conditions: mRNA level, 48 h; actives raise or lower the signal. A digest of the protocol: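 Eight-point concentration-response (max 100 uM, half-log) in HepaRG under serum-free induction conditions, 48 h. TGFB1 mRNA by qRT-PCR, housekeeping-normalized.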

Read-out in a further assay: TIMP1, TIMP1 (gene 7076)
Nature of the assay: LTEA_HepaRG_TIMP1: Life Technologies and Expression Analysis (LTEA) Assay for TIMP1 using HepaRG (AID 2283534). As to conditions: mRNA level, 48 h; actives raise or lower the signal. A digest of the protocol:
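TIMP1 induction or repression in HepaRG cells after 48 h chemical exposure (eight concentrations, highest 100 uM), assessed by normalized qRT-PCR with bidirectional fitting to DMSO controls.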

Read-out in assay [11]: Tumor necrosis factor receptor 1 (TNFRSF1A), TNFRSF1A (gene 7132)
Nature of the assay: LTEA_HepaRG_TNFRSF1A: Life Technologies and Expression Analysis (LTEA) Assay for Tumor necrosis factor receptor 1 (TNFRSF1A) using HepaRG (AID 2283535). The following applies: mRNA level, 48 h; actives raise or lower the signal. In short, it runs like this: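 Assay uses 48 h chemical treatment of differentiated HepaRG monolayers, tested in duplicate at eight concentrations from 100 uM downward in 0.5% DMSO. mRNA is normalized to ACTB, GAPDH and POLR2A, with induction or suppression fitted relative to vehicle.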

Read-out in assay [12]: Cellular tumor antigen p53 (Homo sapiens) (UniProt P04637)
Description: LTEA_HepaRG_TP53: Life Technologies and Expression Analysis (LTEA) Assay for Tumor Protein P53 (TP53) using HepaRG (AID 2283537). As to conditions: mRNA level, 48 h; actives raise or lower the signal. In short, it runs like this:
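Read-out is TP53 transcript level by microfluidic qRT-PCR, normalised to three housekeeping genes and fitted bidirectionally against DMSO. Human HepaRG cells received compounds for 48 h, highest concentration 100 uM.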

Read-out in assay [13]: UDP glucuronosyltransferase (UGT1A1), UGT1A1 (gene 54658)
Description: LTEA_HepaRG_UGT1A1: Life Technologies and Expression Analysis (LTEA) Assay for UDP glucuronosyltransferase (UGT1A1) using HepaRG (AID 2283538). As to conditions: mRNA level, 48 h; actives raise or lower the signal. In short, it runs like this:
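HepaRG, 48 h chemical exposure (top 100 uM, half-log 8-pt, 0.5% DMSO vehicle), duplicate wells; qRT-PCR (TaqMan, Fluidigm array) for UGT1A1 mRNA, housekeeping-normalized; bidirectional curve fit vs DMSO baseline.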

Read-out in assay [14]: UDP glucuronosyltransferase (UGT1A6), UGT1A6 (gene 54578)
Nature of the assay: LTEA_HepaRG_UGT1A6: Life Technologies and Expression Analysis (LTEA) Assay for UDP glucuronosyltransferase (UGT1A6) using HepaRG (AID 2283539). As to conditions: mRNA level, 48 h; actives raise or lower the signal. In short, it runs like this:
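Measures mRNA change in HepaRG hepatic cells exposed 48 h to chemicals (eight-point, maximum 100 uM, 0.5% DMSO vehicle) in serum-free induction medium. Expression normalized to endogenous controls; DMSO served as negative control and baseline.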

The nature of assay [15]: LTEA_HepaRG_LDH_cytotoxicity: Cytotoxicity Assessment in the Life Technologies and Expression Analysis (LTEA) Assay (AID 2283563; active means hit-call score of the fitted dose curve at least 0.9, where 1 is the maximum;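 on AC50: LDH activity released into spent culture medium as a marker of cell death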). In short, it runs like this:
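Spent-medium LDH after 48 h chemical exposure of HepaRG cells in serum-free induction medium; eight concentrations, half-log dilutions from 100 uM, duplicate wells, fitted upward relative to 0.5% DMSO.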

Read-out in assay [16]: NAD(P)H dehydrogenase [quinone] 1 (NQO1), NQO1 (gene 1728)
Description: LTEA_HepaRG_NQO1: Life Technologies and Expression Analysis (LTEA) Assay for NAD(P)H dehydrogenase [quinone] 1 (NQO1) using HepaRG (AID 2283526). As to conditions: mRNA level, 48 h; actives raise or lower the signal. A digest of the protocol: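 qRT-PCR read-out (Fluidigm TaqMan), normalized to three housekeeping genes, after 48 h chemical exposure of HepaRG cells. Concentrations: eight points, top 100 uM, half-log steps, 0.5% DMSO vehicle. Gain or loss of signal fitted relative to DMSO.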

Read-out in assay [17]: Thyroid Hormone Responsive (THRSP), THRSP (gene 7069)
Nature of the assay: LTEA_HepaRG_THRSP: Life Technologies and Expression Analysis (LTEA) Assay for Thyroid Hormone Responsive (THRSP) using HepaRG (AID 2283536). As to conditions: mRNA level, 48 h; actives raise or lower the signal. In short, it runs like this: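 THRSP transcript quantified by Fluidigm qRT-PCR against three housekeeping genes after 48 h chemical exposure of HepaRG cells in serum-free induction medium; eight-point half-log series, top 100 uM, 0.5% DMSO vehicle, duplicate wells.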

The nature of assay [18]: ATG_XTT_Cytotoxicity: Cytotoxicity Assessment in the Attagene TRANS-FACTORIAL HepG2 Assay (AID 2283584; active means hit-call score of the fitted dose curve at least 0.9, where 1 is the maximum). A digest of the protocol:
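24 h chemical exposure of reporter-transfected HepG2; XTT signal loss vs DMSO indicates cytotoxicity.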

Read-out in assay [19]: X-box binding protein 1 (XBP1), XBP1 (gene 7494)
Description: LTEA_HepaRG_XBP1: Life Technologies and Expression Analysis (LTEA) Assay for X-box binding protein 1 (XBP1) using HepaRG (AID 2283540). As to conditions: mRNA level, 48 h; actives raise or lower the signal. A digest of the protocol:
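Eight concentrations (half-log, highest 100 uM, 0.5% DMSO) tested in duplicate on HepaRG cells over 48 h in serum-free induction medium; qRT-PCR of XBP1 normalised to ACTB, GAPDH, POLR2A.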

Results filed as inconclusive are left out. Calls of active or inactive are those of the source. How the source made its calls, unless noted: active means hit-call score of the fitted dose curve at least 0.9, where 1 is the maximum; inactive means score below 0.9.

Sequence of Cellular tumor antigen p53 (Homo sapiens) (P04637 whole entry, looked up): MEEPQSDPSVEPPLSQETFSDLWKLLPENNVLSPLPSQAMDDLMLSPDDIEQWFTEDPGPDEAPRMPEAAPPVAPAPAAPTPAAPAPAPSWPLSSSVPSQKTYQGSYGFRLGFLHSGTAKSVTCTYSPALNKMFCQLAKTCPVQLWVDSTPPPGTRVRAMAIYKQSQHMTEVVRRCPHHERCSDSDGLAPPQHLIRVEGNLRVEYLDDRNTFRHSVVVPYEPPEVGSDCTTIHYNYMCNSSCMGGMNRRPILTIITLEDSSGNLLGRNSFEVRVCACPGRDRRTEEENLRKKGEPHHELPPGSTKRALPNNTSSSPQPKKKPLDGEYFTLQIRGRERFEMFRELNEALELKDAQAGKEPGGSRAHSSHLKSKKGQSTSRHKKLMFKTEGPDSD
Sequence of Signal transducer and activator of transcription 3 (Homo sapiens) (P40763 whole entry, looked up): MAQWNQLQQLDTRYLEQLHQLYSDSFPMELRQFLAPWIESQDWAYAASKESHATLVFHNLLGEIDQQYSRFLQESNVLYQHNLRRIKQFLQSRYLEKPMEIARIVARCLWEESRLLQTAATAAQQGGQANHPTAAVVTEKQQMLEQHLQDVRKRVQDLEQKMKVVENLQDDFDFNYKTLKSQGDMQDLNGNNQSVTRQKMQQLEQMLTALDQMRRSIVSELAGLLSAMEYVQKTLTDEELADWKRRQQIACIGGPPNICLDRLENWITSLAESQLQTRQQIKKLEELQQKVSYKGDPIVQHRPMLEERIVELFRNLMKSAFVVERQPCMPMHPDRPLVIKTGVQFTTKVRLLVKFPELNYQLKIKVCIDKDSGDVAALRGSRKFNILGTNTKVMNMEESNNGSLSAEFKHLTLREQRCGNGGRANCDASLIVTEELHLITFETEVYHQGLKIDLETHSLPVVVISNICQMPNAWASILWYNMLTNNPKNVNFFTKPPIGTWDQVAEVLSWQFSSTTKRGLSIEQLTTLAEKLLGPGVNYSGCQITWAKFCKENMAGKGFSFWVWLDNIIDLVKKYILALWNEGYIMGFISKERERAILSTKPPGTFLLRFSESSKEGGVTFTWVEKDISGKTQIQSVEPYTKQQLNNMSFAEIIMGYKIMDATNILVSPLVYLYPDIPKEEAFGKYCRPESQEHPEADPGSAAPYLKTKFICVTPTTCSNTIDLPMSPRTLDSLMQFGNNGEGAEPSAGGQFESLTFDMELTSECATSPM
Sequence of Nuclear factor erythroid 2-related factor 2 (Homo sapiens) (Q16236 whole entry, looked up): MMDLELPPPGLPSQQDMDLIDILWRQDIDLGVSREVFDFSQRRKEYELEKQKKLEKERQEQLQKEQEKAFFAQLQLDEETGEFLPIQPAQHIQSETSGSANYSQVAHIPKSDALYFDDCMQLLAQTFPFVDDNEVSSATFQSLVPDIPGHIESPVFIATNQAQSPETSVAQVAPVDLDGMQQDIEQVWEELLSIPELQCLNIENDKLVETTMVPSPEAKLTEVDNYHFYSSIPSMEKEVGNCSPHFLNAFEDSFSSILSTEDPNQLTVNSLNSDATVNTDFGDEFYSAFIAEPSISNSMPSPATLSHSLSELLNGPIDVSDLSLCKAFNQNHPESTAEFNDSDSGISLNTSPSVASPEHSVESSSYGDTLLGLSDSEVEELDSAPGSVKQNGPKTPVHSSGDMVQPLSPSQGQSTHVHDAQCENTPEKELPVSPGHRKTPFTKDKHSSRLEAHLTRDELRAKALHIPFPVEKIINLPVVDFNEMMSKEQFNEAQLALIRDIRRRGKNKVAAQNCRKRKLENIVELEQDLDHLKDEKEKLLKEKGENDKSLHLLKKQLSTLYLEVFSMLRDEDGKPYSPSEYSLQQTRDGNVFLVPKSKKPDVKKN

One may read the AC50 as the midpoint of the concentration-response curve, whichever way the signal moves. `CNS(=O)(=O)c1cc(C(=O)N2CCC(CCN3C4CCC3CC(n3c(C)nc5ccccc53)C4)(c3cccc(F)c3)CC2)c(Cl)cc1F` (configuration not stated): the outcome in assay [1] was “inactive”; in assay [4], “inactive”; in assay [6], “inactive”; in assay [9] it was “inactive”; with TIMP1, TIMP1 (gene 7076), “inactive”; in assay [11], “inactive”. Also, the outcome in [12] was inactive. In addition, the AC50 in assay [2] was 18.8 µM (active); in [3], 28.9 µM (active); in assay [5], 17.3 µM (active); in assay [7], 13.1 µM (active); in assay [8], 9.92 µM (active); in assay [10], 19.4 µM (active). Further, the half-maximal activity concentration (AC50) is 9.92 µM (active) in [13], 50 µM (active) in assay [14] and 32.2 µM (active) in [15].
In the case of `CCCCC(CC)COC(=O)CCCCCCCCC(=O)OCC(CC)CCCC` (configuration not stated), the compound was called inactive in [1], in assay [2], in assay [16], in assay [4], in assay [5] and in assay [6]. Moreover, the outcome in assay [7] was “inactive”; in [8], “inactive”; in assay [9] it was “inactive”; in [10], “inactive”; with TIMP1, TIMP1 (gene 7076), “inactive”; in assay [11] it was “inactive”. In addition, the compound was classed as inactive in assay [17], in [12], in assay [13], in [14] and in assay [18].
`CC(=O)OC[C@H]1O[C@@](COC(C)=O)(O[C@H]2O[C@H](COC(C)=O)[C@@H](OC(C)=O)[C@H](OC(C)=O)[C@H]2OC(C)=O)[C@@H](OC(C)=O)[C@@H]1OC(C)=O`: the compound was classed as inactive in assay [1], in assay [2], in [3], in assay [4], in assay [5] and in [6]. For the same compound, the outcome in assay [7] was “inactive”; in [8], “inactive”; in [9] it was “inactive”; in assay [10], “inactive”; in the assay with TIMP1, TIMP1 (gene 7076), “inactive”; in [11] it was “inactive”. Besides, the compound was called inactive in assay [17], in assay [12], in assay [13], in assay [14], in [19] and in [15]. Moreover, in assay [18], the outcome was inactive.

(Values after PubChem BioAssay (EPA / NIEHS).)
